The source of these data is PubChem BioAssay AID1851 (National Center for Advancing Translational Sciences (NCATS), 2009).

Among all 16,000 compounds or so, about 4,000 (25%) were called active. Not shown: some 26% with an inconclusive outcome. Calls come from the whole dose curve; as a rule, active = well fitted curve in the direction sought with a large enough effect; inconclusive = small, poorly fitted or top-dose-only effect, or effect the other way; inactive = no such curve, though single readings can be large or run the other way. The list is a sample of the results.
% is set by controls: 0 for no effect and ±100 for the full control effect.

This test deals with Cytochrome P450 2C9 (Homo sapiens) (UniProt P11712). Nature of the test: Cytochrome panel assay with activity outcomes. Particulars: recombinant CYP, pro-luciferin dealkylation, luminescence, p450-cyp2c9; series mostly up to 57.1 µM; activity, negative = inhibition: at the top concentration.
Cytochrome P450 2C9 (Homo sapiens), sequence (P11712 whole entry, looked up): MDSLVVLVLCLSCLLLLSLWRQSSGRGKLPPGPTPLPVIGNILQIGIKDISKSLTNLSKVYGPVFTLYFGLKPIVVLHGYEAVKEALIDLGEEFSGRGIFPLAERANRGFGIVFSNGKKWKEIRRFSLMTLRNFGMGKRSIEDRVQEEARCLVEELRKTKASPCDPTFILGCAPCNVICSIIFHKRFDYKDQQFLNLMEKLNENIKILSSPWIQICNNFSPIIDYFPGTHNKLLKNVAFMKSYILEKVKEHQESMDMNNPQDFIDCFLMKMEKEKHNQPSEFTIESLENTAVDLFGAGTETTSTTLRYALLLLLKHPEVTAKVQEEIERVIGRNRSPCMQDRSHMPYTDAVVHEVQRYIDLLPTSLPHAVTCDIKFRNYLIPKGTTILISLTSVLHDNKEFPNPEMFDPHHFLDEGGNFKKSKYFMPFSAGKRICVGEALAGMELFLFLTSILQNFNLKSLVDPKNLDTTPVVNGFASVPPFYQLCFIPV
Take `Cn1c(N)nc2c(nc(OCc3ccccc3)n2[C@@H]2O[C@H](CO)[C@@H](O)[C@@H]2O)c1=O`: the activity, negative = inhibition is 1.04% [at 11.4 µM] (inactive).
Take `O=C(Cn1ccnc1[N+](=O)[O-])NCCO`: the activity, negative = inhibition is -0.606% [at 25.6 µM] (inactive).
Still for that read-out and setting: for `CNc1nc(-c2ccccc2C(F)(F)F)nc2ccccc12` the value was 19.6% [at 2.29 µM] (inactive).
As to `COC(=O)C(C)(C(=O)OC)c1ccc([N+](=O)[O-])cn1`, the AC50 result is “inactive”.
Turning to `CCCN=C(N)NCCC[C@H](N)C(=O)O`, the AC50 was 3.98 µM (active).
Consider `CSc1nc2cc(S(=O)(=O)N3CCCCC3)ccc2s1`, for which the activity, negative = inhibition was -29.2% [at 11.4 µM] (inactive).
For the compound `CCN=C(Nc1cccc(F)c1)SC1CC(=O)N(c2ccc(OC)cc2)C1=O` (stereo not drawn), the AC50 is 6.31 µM (active).
Consider `OC(c1ccccc1)(c1ccc(F)cc1)C(c1ccccc1)N1CCOCC1` (stereo not drawn), for which the AC50 was 11.2 µM (active).
Turning to `COc1cc(OC)c(OC)cc1C=NCC1(c2ccccc2)CCCC1`, the “activity, negative = inhibition” value was 32.7% (inactive).
Consider `C#CCCCO/N=C1/C[C@@H](O)[C@@H](O)[C@@H]2[C@@H]3C(=O)N(C4CCCCC4)C(=O)[C@H]3CC[C@@H]12`, for which the activity, negative = inhibition was -15% [at 11.4 µM] (inactive).
Still for that read-out and setting: for `COCC(=O)N1CCC2(CC1)CN(Cc1ccc(C#N)cc1)C2` the value was -0.1% (inactive); for `COC(=O)c1cc(OC)c(OC)cc1NC(=S)N1CCN(C)CC1`, 22.1% (inactive).
In the case of `Cc1cccc(CNc2cc(-c3c(C)noc3C)ncn2)c1`, the activity, negative = inhibition is -2.84% [at 2.29 µM] (inactive).
With `CN(C)CCN1C(=O)C(O)=C(C(=O)c2cc3ccccc3o2)C1c1cccc(Br)c1` (stereo not drawn), the “activity, negative = inhibition” value is -9% (inactive).
With `CC[n+]1c(P(=O)([O-])c2ccccc2)[nH]c2ccccc21`, the “activity, negative = inhibition” value is -26.6% (inactive).
For `CC(C)(C)c1cc2c(O)c(c1)Cc1cc(C(C)(C)C)cc(c1O)Cc1cc(C(C)(C)C)cc(c1O)Cc1cc(C(C)(C)C)cc(c1O)Cc1cc(C(C)(C)C)cc(c1O)Cc1cc(C(C)(C)C)cc(c1O)Cc1cc(C(C)(C)C)cc(c1O)Cc1cc(C(C)(C)C)cc(c1O)C2`, the activity, negative = inhibition was -3.37% [at 11.4 µM] (inactive).
Turning to `Cc1ccc(S(=O)(=O)Oc2cc(S(=O)(=O)O)cc3cc(S(=O)(=O)O)cc(N)c23)cc1`, the activity, negative = inhibition is -5.74% [at 11.4 µM] (inactive).
Consider `CCCC[C@]1(C2CCCC2)Cc2cc(OCC(=O)O)c(Cl)c(Cl)c2C1=O`, for which the AC50 is 2.51 µM (active).
The same measure, in the same setting: with `COC(=O)c1ccc(N2CCN(CC(=O)c3ccc(-c4ccccc4)cc3)CC2)c([N+](=O)[O-])c1` the figure was 5.01 µM (active).
In the case of `COCCn1c(=O)c(-c2cccs2)nc2cnc(Oc3ccc(OC)cc3)nc21`, the AC50 was 5.01 µM (active).
Regarding `CC(C)c1cc(C(F)(F)F)nc(NNc2nc(C(C)C)cc(C(F)(F)F)n2)n1`, the “activity, negative = inhibition” value was -27.5% [at 11.4 µM] (inactive).
For the compound `CN(C)c1ncc2nc(-c3cccc(C#N)c3)c(=O)n(C[C@H]3CCCO3)c2n1`, the “activity, negative = inhibition” value is -10.1% (inactive).
On the same count and under the same terms, with `c1cncc(-c2cncnc2NCc2cccs2)c1` the figure was -1.39% [at 2.29 µM] (inactive).
For the compound `Cc1ccc(C(=O)C(OC(=O)COc2ccccc2C)c2ccccc2)cc1` (stereo not drawn), the AC50 is 15.8 µM (active).
With `O=c1cnc2cnc(Oc3ccccc3)nc2n1Cc1ccc(F)cc1`, the AC50 is 15.8 µM (active).
Consider `COc1cc(OC)c(C2C(C(=O)O)c3ccccc3C(=O)N2C)cc1OC` (stereo not drawn), for which the “activity, negative = inhibition” value was -22.7% (inactive).
Take `COc1ccc(N=Cc2ccc(CNS(=O)(=O)c3ccc(Cl)cc3)o2)cc1`: the “activity, negative = inhibition” value was -5.91% (inactive).
`Cn1c(CN2CCOCC2)nnc1SCc1ccccc1`: the “activity, negative = inhibition” value was 0.914% (inactive).
As to `O=C(Oc1ccccc1)N1CCC2(CC1)CN(c1ccncc1)C2`, the AC50 was 3.16 µM (active).
For the compound `Cc1ccc(S(=O)(=O)ON=C2CCN(S(=O)(=O)c3ccccc3)CC2)cc1`, the “activity, negative = inhibition” value is -4.35% (inactive).
For `CCSc1nc2ccccc2n1C(=O)/C=C\c1ccc(OC)c(OC)c1`, the AC50 was 1.58 µM (active).
For `CC(=O)Nc1ccc(NC2=Nc3ccccc3N3C2=Nc2c(c(C)nn2-c2ccccc2)C3c2ccccc2)cc1` (stereo not drawn), the AC50 is 1.78 µM (active).
Same read-out and setting: for `O=C(NC1CCCCC1)C1CC=CCC1C(=O)OCC(Cl)=C(Cl)Cl` (stereo not drawn) the value was 1.41 µM (active).
For `O=S(=O)(c1ccccc1)N1CCC2(CC1)CN(c1ncccn1)C2`, the “activity, negative = inhibition” value was 6.14% (inactive).
As for `O=C(Cc1ccccc1)N/N=C/c1cc(Br)c(Br)o1`, the AC50 is 14.1 µM (active).
On to `CC1=C/C(=N/O)C([C@H]2C=C(C)CC(C)(C)[C@@H]2O)C(C)(C)C1` (stereo partly drawn), for which the AC50 is 2.51 µM (active).
For the compound `CCCOc1ccc(CSC(CC(=O)O)C(=O)O)cc1` (stereo not drawn), the “activity, negative = inhibition” value is -5.81% (inactive).
In the case of `Cc1cc(C)n2nc(SCC(=O)N/N=C/c3ccccc3F)nc2n1`, the “activity, negative = inhibition” value was -19.2% (inactive).
In the case of `COc1ccc(NC(=O)N2CC3(CCN(C(=O)c4ccco4)CC3)C2)cc1`, the “activity, negative = inhibition” value is -17.3% (inactive).
On the same count and under the same terms, with `Cc1cccc(CCNc2nc3ccccc3n3nnnc23)c1` the figure was -13.9% (inactive).
Regarding `O=S(=O)(c1ccc(Cl)cc1)c1cnc(-c2cccnc2)nc1-c1ccccc1`, the “activity, negative = inhibition” value is -6.19% (inactive).
`COc1ccccc1-c1ccc2ncnc(N(C)C)c2c1`: the activity, negative = inhibition was -21.1% [at 2.29 µM] (inactive).
Take `CCOC(=O)c1ccc(NC(=O)Nc2ccc3c4c(cccc24)C(=O)N3CC)cc1`: the AC50 is 20 µM (active).
As for `COc1ccc(C2C(C#N)=C(N)OC3=C2C(=O)CC(C)(C)C3)c([N+](=O)[O-])c1OC` (stereo not drawn), the AC50 is 1 µM (active).
Regarding `CCN(C(=O)CSc1nc2cc(C(=O)OC)ccc2c(=O)n1Cc1ccco1)c1cccc(C)c1`, the AC50 is 0.2 µM (active).
Consider `Cc1cnc(CNc2ncnc3ccc(-c4ccc5c(c4)OCO5)cc23)cn1`, for which the activity, negative = inhibition is -11.4% [at 2.29 µM] (inactive).
In the case of `NC(=O)c1cccc(N)c1`, the AC50 is 12.6 µM (active).
Consider `O=C(c1cccc(F)c1)N1CCC2(CCN(Cc3nccs3)CC2)CC1`, for which the AC50 was 15.8 µM (active).
On the same count and under the same terms, for `CN1CCc2cc3c(cc2[C@@H]1[C@@H]1C(=O)Oc2c1ccc1c2OCO1)OCO3` the value was 12.6 µM (active); for `COc1cccc(CNc2ccc(F)c(Cl)c2)c1O`, 2.82 µM (active).
With `CCCC(=O)Nc1c2c(nn1-c1ccc(C)cc1C)CSC2`, the AC50 is 14.1 µM (active).
Take `CCCCc1c(O)nc(SCCN(C)C)n(-c2ccccc2)c1=O`: the “activity, negative = inhibition” value was -4.69% (inactive).
With `CC(=O)N[C@@H](Cc1c[nH]c2ccccc12)C(=O)OCc1cc(C(F)(F)F)cc(C(F)(F)F)c1`, the “activity, negative = inhibition” value was 2.21% (inactive).
For the compound `COc1ccc(CC(=O)O/N=C(\N)Cc2ccc(OC)cc2)cc1`, the “activity, negative = inhibition” value is -27.8% (inactive).
`O=C(O)c1ccccc1C(=O)Nc1nccs1`: the “activity, negative = inhibition” value was -17.5% (inactive).
With `COc1ccc(C(=O)N2CCC3(CCN(Cc4cc(C(F)(F)F)cc(C(F)(F)F)c4)CC3)CC2)cc1`, the “activity, negative = inhibition” value is 13% (inactive).
With `CCCC(=O)Nc1c(C)n[nH]c1C`, the “activity, negative = inhibition” value is -15.9% (inactive).
With `Nc1ccc(Nc2ccccc2)cc1`, the AC50 was 8.91 µM (active).
